The results in this text go back to PubChem BioAssay (Tox21).

Assay [1] in a line: qHTS assay for small molecules that induce genotoxicity in human embryonic kidney cells expressing luciferase-tagged ATAD5 (AID 651632). Note: nearly all actives have a fitted effect of over 15% in size. Summed up:
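Luminescence read-out: after 16 hr compound exposure at 37C, ATAD5-luciferase HEK293T cells received Amplite, 30 min RT, then CCD imaging. A rise in signal marks genotoxic stress.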
(In general: Quantitative high-throughput screening tests each substance at several concentrations.)

Assay [2] is described as follows: qHTS assay for small molecule agonists of the p53 signaling pathway - cell viability (AID 651633; calls by dose curve; note: nearly all actives have a fitted effect of over 30% in size; note: potency is the fitted concentration of half-maximal effect). Summed up:
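p53RE-bla cells were treated with compound for 16 hours at 37 C. Cytotoxicity was then measured as CellTiter-Glo luminescence after 30 min at room temperature.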

A short description of assay [3]: qHTS assay for small molecule disruptors of the mitochondrial membrane potential - cell viability (AID 720634; calls by dose curve; note: nearly all actives have a fitted effect of over 20% in size; note: potency is the fitted concentration of half-maximal effect). Summed up:
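Luminescence from CellTiter-Glo (ATP content) gave viability in HepG2 cells, read in the same wells as the MMP dye assay after 1 hr compound exposure at 37 C.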

Assay [4] can be described thus: qHTS assay to test for compound auto fluorescence at 590 nm (red) in HepG2 cells (AID 720674). In outline: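 Seeding: 2,000 HepG2 cells/well, MEM/10% FBS, overnight 37 C. Dosing: compound vs DMSO. Incubation: 1 hr, 37 C, 5% CO2. Read: fluorescence 540 ex/590 em, Rose Bengal sodium as red reference.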
A short description of assay [5]: qHTS assay to test for compound auto fluorescence at 535 nm (green) in HepG2 cells (AID 720675). Note: potency is the fitted concentration of half-maximal effect.
The nature of assay [6]: qHTS assay to test for compound auto fluorescence at 460 nm (blue) in HEK293 cells (AID 720678). In outline: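 HEK293 cells (2,000/well, medium with 10% dialyzed FBS) attached 4-5 hr, then exposed to compound overnight at 37C, 5% CO2. Blue fluorescence read at 405/460 nm, with triamterene as reference fluorophore.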
A short description of assay [7]: qHTS assay to test for compound auto fluorescence at 590 nm (red) in HEK293 cells (AID 720679). Summed up: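 HEK293 cells (2,000/well, 10% dialyzed FBS) attached 4-5 hr, then dosed with compound or DMSO and incubated overnight at 37C, 5% CO2. Red fluorescence read at 540/590 nm, Rose Bengal sodium as reference fluorophore.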
A short description of assay [8]: qHTS assay for small molecule disruptors of the mitochondrial membrane potential (AID 720635). Note: potency is the fitted concentration of half-maximal effect. Summed up: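 HepG2 cells exposed to compound 1 hr at 37C, then Mito-MPS dye 30 min. Ratio read of aggregate (540/590 nm) versus monomer (490/535 nm) fluorescence.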
Assay [9] is described as follows: qHTS assay for small molecules that induce genotoxicity in human embryonic kidney cells expressing luciferase-tagged ATAD5 - cell viability (AID 651634; calls by dose curve; note: nearly all actives have a fitted effect of over 25% in size; note: potency is the fitted concentration of half-maximal effect). In outline:
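HEK293T ATAD5-luc cells, 2,000/well; compound 15.5 hr, 37C/5% CO2; CellTiter-Fluor 30 min, 37C; fluorescence read.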

Each structure is given as a SMILES string. Results filed as inconclusive are left out. Active and inactive are the calls of the source. Unless noted, calls come from the whole dose curve; as a rule, active = well fitted curve in the direction sought with a large enough effect in the repeat runs; inconclusive = weak or mixed curves; inactive = no such curve, though single readings can be large; an effect the other way counts as inactive or inconclusive.

As to `COC(=O)C1=C(C)NC(C)=C(C(=O)O[C@H]2CCN(Cc3ccccc3)C2)[C@H]1c1cccc([N+](=O)[O-])c1`, the Potency result in [1], in assay [2], in assay [3], in [4], in assay [5] and in assay [6] was “inactive” each time. Moreover, the Potency result in assay [7] is “inactive”.
Turning to `C[N+]1(C)[C@@H]2CC(OC(=O)C(O)(c3cccs3)c3cccs3)C[C@H]1[C@@H]1O[C@@H]12` (stereo partly drawn), the Potency result in [1], in assay [2], in assay [3], in [8], in assay [4] and in assay [5] was “inactive” throughout. Also, the Potency entry in [6] and in assay [7] was “inactive” in each case.
Consider `O=C(O)CN(CC(=O)O)CC1=CC2C(=CC1=O)Oc1cc(O)c(CN(CC(=O)O)CC(=O)O)cc1C21OC(=O)c2ccccc21` (stereo not drawn), for which the Potency entry in assay [1], in [2], in assay [3] and in assay [6] was “inactive” throughout. For the same molecule, the Potency in assay [5] was 10 µM (active).
On to `CCCc1ccc(C(=O)O)cc1`, for which the Potency entry in assay [1], in assay [2], in [9], in [4], in assay [5] and in assay [6] was “inactive” in each case. In addition, the Potency entry in assay [7] was “inactive”.
For the molecule `C=C[C@]1(C)C[C@@H](OC(=O)CSC(C)(C)CNC(=O)[C@H](N)C(C)C)[C@]2(C)[C@H](C)CC[C@]3(CCC(=O)[C@H]32)[C@@H](C)[C@@H]1O`, the Potency entry in assay [1], in [2], in assay [3], in assay [4], in assay [5] and in [6] was “inactive” in each case. In addition, in [7], the Potency entry is “inactive”.
Consider `S=C=Nc1ccc(N=C=S)cc1`, for which the Potency entry in assay [1], in assay [2], in assay [9], in [4], in assay [5] and in [6] was “inactive” each time. For the same molecule, the Potency result in assay [7] is “inactive”.
In the case of `CN(C)c1ccc(C(=C2C=CC(=[N+](C)C)C=C2)c2c(O)c(S(=O)(=O)[O-])cc3cc(S(=O)(=O)O)ccc23)cc1`, the Potency result in assay [1], in assay [2], in assay [3], in [4], in [5] and in assay [6] was “inactive” throughout. In addition, the Potency result in assay [7] was “inactive”.
For the molecule `CCCCCCCN(CC)CCCC(O)c1ccc(NS(C)(=O)=O)cc1` (stereo not drawn), the Potency entry in assay [1], in [2], in [9], in [4], in [5] and in assay [6] was “inactive” in each case. Further, the Potency entry in [7] is “inactive”.
Regarding `OCC(S)CS` (stereo not drawn), the Potency result in [1], in assay [3], in [8], in [4], in [5] and in assay [6] was “inactive” each time. Moreover, the Potency result in assay [7] is “inactive”. In addition, the Potency in [2] is 26.6 µM (active).
On to `Cc1cc(-c2ccc(N=Nc3c(S(=O)(=O)O)cc4cc(S(=O)(=O)O)cc(N)c4c3O)c(C)c2)ccc1N=Nc1c(S(=O)(=O)O)cc2cc(S(=O)(=O)O)cc(N)c2c1O`, for which the Potency result in assay [1], in assay [2], in [4], in assay [5], in assay [6] and in assay [7] was “inactive” throughout. In addition, the Potency in assay [9] was 26.6 µM (active).
On to `CCCCCCCCCCCCCCCCCC(=O)[O][Al]`, for which the Potency result in assay [1], in assay [2], in [9], in [4], in assay [5] and in assay [6] was “inactive” throughout. For the same molecule, the Potency result in assay [7] was “inactive”.
On to `COC(=O)C1=C(C#N)NC(C)=C(C(=O)OC(C)C)C1c1cccc([N+](=O)[O-])c1` (stereo not drawn), for which the Potency result in [1], in assay [2], in assay [4], in [5], in [6] and in assay [7] was “inactive” throughout. Besides, the values for the Potency in assay [3] and in assay [8] were 11.9 µM (active) and 19.7 µM (active), respectively.
As for `CC1=C(C(=O)OCCN(Cc2ccccc2)c2ccccc2)C(c2cccc([N+](=O)[O-])c2)C(P2(=O)OCC(C)(C)CO2)=C(C)N1` (stereo not drawn), the Potency result in assay [1], in assay [2], in [3], in assay [4], in [5] and in assay [6] was “inactive” throughout. The Potency result in assay [7] was “inactive”. The Potency in [8] was 26.6 µM (active).
With `CN=C1C=CC(=C(c2ccc(N(C)C)cc2)c2ccc(N(C)C)cc2)C=C1`, the Potency result in assay [1], in assay [5], in assay [6] and in assay [7] was “inactive” throughout. The values for the Potency in assay [2], in assay [9] and in assay [8] were 18.8 µM (active), 4.73 µM (active) and 0.0441 µM (active), respectively.
Regarding `O=C(Nc1ccc(/C=C/c2ccc(NC(=O)c3cc(S(=O)(=O)O)c4cccnc4c3O)cc2S(=O)(=O)O)c(S(=O)(=O)O)c1)c1cc(S(=O)(=O)O)c2cccnc2c1O`, the Potency result in assay [1], in assay [2], in assay [9], in assay [5], in assay [6] and in assay [7] was “inactive” in each case.
Regarding `CN1CCC(CN2c3ccccc3Sc3ccccc32)C1` (stereo not drawn), the Potency result in assay [1], in [2], in assay [9], in assay [4], in [5] and in assay [6] was “inactive” each time. In addition, in [7], the Potency result was “inactive”.
Turning to `N#CC(c1ccc(Cl)cc1)c1c(Cl)cc(-n2ncc(=O)[nH]c2=O)cc1Cl` (stereo not drawn), the Potency entry in assay [1], in [3], in [4], in assay [5], in assay [6] and in [7] was “inactive” each time. For the same molecule, the Potency in assay [2] is 23.7 µM (active); in assay [8], 8.41 µM (active).
On to `c1ccc2c(c1)Sc1ccccc1N2CCN1CCCC1`, for which the Potency entry in assay [1], in assay [2], in [9], in assay [4], in assay [5] and in [6] was “inactive” in each case. In addition, in assay [7], the Potency entry is “inactive”.
